# According to publication PMC7862700, “An all-to-all approach to the identification of sequence-specific readers for epigenetic DNA modifications on cytosine”:
# Tests used:
# Experiment in all cases: DAPPL (digital affinity profiling via proximity ligation, sequencing); 10 mM Tris-HCl pH 7.5, 50 mM NaCl, 1 mM DTT, 4% glycerol, room temperature, 30 min; GST-TFs on glutathione beads, 16-mer random dsDNA library, 0.1% formaldehyde crosslink after washing; high values mean tight binding
# [1] = molecular target: T1, FLI1 (Homo sapiens, UniProt Q01543 1-452); settings: protein: recombinant; tags: N-terminal GST; dsDNA, one strand shown
# T1 sequence: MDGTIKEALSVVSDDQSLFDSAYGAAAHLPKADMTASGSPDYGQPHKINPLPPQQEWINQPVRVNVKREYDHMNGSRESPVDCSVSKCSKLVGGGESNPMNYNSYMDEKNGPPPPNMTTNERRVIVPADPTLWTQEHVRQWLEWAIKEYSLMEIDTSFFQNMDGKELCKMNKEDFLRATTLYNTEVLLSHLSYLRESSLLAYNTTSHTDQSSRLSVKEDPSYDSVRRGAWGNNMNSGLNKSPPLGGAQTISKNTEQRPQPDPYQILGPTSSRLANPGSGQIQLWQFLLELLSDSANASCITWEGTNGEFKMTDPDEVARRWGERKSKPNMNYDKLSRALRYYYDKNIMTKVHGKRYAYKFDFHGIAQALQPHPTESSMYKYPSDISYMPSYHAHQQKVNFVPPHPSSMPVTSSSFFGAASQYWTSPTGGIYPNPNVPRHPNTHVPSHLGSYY
# Outline: (§1)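 GST fusions of human transcription factors were expressed in yeast and captured with glutathione beads. Once given DNA barcodes and pooled alongside a tag-only sample, they were incubated for 30 min at room temperature with 200 nmole of a random double-stranded 16-mer DNA library in Tris/NaCl/DTT/glycerol buffer, then washed, crosslinked (0.1% formaldehyde), proximity-ligated, PCR-amplified and sequenced on an Illumina NextSeq500. The binding signal of each hexamer is its read frequency for a factor divided by its frequency for the tag-only sample.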
# [2] = molecular target: T2, ELK1 (Homo sapiens, UniProt P19419 1-428); settings: protein: recombinant; tags: N-terminal GST; dsDNA, one strand shown
# T2 sequence: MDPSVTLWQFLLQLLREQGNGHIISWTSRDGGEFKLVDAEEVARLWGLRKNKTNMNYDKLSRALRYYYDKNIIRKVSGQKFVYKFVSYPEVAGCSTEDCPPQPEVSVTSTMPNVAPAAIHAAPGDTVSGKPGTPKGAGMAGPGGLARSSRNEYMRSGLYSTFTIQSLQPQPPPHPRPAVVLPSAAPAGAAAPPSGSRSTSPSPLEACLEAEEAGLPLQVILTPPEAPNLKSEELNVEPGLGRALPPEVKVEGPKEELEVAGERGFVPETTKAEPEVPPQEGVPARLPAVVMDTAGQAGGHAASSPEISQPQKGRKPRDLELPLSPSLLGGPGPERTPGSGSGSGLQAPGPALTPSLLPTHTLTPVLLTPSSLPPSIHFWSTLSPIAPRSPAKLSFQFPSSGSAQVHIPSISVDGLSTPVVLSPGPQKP
# Outline: as §1
# [3] = molecular target: T3, GABPA (Homo sapiens, UniProt Q06546 1-454); settings: protein: recombinant; tags: N-terminal GST; dsDNA, one strand shown
# T3 sequence: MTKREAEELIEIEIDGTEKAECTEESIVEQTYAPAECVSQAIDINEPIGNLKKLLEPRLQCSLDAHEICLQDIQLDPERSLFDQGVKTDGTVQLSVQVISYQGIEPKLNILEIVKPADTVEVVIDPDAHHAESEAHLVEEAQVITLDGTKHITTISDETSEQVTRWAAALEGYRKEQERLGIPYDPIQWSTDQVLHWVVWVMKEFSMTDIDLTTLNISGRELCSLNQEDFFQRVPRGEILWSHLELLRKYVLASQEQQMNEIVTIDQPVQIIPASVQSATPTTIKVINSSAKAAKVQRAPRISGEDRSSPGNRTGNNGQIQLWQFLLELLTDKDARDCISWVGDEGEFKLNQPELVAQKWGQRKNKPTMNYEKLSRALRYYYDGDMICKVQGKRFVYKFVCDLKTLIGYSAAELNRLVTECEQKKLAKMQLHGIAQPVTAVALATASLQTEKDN
# Outline: as §1
# [4] = molecular target: T4, ERG (Homo sapiens, UniProt P11308 1-479); settings: protein: recombinant; tags: N-terminal GST; dsDNA, one strand shown
# T4 sequence: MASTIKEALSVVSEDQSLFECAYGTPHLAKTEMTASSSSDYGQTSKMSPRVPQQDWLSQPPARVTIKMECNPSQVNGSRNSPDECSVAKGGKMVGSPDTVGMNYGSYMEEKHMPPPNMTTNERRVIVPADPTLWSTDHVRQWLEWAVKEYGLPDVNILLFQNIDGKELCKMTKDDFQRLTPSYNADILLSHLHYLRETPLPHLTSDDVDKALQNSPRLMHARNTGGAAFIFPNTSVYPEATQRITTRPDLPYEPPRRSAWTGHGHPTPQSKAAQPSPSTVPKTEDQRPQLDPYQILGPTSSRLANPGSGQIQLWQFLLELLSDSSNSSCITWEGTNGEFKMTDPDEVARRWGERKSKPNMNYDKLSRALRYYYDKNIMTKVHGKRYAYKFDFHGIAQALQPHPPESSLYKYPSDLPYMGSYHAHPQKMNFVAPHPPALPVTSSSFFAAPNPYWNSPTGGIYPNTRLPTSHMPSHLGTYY
# Outline: as §1
# [5] = molecular target: ELF1 (Homo sapiens, UniProt P32519 1-619); settings: protein: recombinant; tags: N-terminal GST; dsDNA, one strand shown
# ELF1, sequence (P32519 whole entry): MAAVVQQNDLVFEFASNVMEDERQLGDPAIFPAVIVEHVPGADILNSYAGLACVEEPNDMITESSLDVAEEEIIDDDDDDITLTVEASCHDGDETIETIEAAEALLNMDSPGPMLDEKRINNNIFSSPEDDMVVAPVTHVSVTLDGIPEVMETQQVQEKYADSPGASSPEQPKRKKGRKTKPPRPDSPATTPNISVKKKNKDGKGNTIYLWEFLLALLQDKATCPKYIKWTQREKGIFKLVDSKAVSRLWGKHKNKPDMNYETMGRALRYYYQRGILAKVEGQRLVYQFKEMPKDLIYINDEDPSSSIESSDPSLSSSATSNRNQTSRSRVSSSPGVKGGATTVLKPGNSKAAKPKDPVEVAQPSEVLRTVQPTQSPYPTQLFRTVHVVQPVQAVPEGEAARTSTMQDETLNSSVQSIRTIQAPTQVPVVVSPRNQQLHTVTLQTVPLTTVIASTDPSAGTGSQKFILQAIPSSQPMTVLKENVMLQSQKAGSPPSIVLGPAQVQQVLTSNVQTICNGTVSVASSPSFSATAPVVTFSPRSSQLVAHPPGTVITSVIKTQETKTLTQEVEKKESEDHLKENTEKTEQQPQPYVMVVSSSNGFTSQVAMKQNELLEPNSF
# Outline: as §1
# [6] = molecular target: T5, EHF (Homo sapiens, UniProt Q9NZC4 1-300); settings: protein: recombinant; tags: N-terminal GST; dsDNA, one strand shown
# T5 sequence: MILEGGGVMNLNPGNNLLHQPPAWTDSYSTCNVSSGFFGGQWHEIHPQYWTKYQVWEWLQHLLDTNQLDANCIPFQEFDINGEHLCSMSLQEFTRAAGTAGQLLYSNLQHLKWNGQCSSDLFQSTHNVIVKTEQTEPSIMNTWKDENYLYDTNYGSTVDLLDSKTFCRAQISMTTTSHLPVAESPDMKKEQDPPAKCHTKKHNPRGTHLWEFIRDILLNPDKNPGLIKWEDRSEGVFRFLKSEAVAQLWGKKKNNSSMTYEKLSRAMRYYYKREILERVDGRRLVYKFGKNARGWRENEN
# Outline: as §1
# [7] = molecular target: SPI1 (Homo sapiens, UniProt P17947 1-270); settings: protein: recombinant; tags: N-terminal GST; dsDNA, one strand shown
# Outline: as §1
# [8] = molecular target: SPIB (Homo sapiens, UniProt Q01892 1-262); settings: protein: recombinant; tags: N-terminal GST; dsDNA, one strand shown
# SPIB, sequence (Q01892 whole entry): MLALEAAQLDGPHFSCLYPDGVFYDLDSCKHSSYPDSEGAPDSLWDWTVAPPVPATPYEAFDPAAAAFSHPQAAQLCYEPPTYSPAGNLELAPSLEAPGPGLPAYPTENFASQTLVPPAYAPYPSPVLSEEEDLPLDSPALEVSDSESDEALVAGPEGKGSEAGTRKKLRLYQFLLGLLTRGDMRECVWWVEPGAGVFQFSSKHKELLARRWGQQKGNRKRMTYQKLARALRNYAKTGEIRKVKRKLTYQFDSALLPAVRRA
# Outline: as §1
# [9] = molecular target: T6, ELK3 (Homo sapiens, UniProt P41970 1-407); settings: protein: recombinant; tags: N-terminal GST; dsDNA, one strand shown
# T6 sequence: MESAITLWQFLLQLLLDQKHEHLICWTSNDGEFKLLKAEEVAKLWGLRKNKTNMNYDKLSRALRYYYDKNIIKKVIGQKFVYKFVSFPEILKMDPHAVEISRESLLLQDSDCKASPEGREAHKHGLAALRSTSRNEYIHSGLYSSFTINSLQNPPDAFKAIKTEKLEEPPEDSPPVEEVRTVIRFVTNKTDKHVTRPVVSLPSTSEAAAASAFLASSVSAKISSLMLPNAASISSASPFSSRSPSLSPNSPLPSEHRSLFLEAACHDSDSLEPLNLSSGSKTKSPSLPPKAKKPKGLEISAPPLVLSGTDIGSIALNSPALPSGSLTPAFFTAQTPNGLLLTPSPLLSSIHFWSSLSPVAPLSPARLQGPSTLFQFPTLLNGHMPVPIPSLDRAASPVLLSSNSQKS
# Outline: as §1
# [10] = molecular target: T7, FEV (Homo sapiens, UniProt Q99581 1-238); settings: protein: recombinant; tags: N-terminal GST; dsDNA, one strand shown
# T7 sequence: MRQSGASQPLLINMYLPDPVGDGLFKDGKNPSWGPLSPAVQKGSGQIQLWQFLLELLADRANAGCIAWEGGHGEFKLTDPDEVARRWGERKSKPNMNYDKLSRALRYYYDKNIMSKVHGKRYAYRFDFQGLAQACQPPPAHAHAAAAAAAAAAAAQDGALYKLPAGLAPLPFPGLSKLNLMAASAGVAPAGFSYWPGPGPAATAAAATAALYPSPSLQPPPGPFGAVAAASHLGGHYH
# Outline: as §1
# [11] = molecular target: ETV5 (Homo sapiens, UniProt P41161 1-510); settings: protein: recombinant; tags: N-terminal GST; dsDNA, one strand shown
# ETV5, sequence (P41161 whole entry): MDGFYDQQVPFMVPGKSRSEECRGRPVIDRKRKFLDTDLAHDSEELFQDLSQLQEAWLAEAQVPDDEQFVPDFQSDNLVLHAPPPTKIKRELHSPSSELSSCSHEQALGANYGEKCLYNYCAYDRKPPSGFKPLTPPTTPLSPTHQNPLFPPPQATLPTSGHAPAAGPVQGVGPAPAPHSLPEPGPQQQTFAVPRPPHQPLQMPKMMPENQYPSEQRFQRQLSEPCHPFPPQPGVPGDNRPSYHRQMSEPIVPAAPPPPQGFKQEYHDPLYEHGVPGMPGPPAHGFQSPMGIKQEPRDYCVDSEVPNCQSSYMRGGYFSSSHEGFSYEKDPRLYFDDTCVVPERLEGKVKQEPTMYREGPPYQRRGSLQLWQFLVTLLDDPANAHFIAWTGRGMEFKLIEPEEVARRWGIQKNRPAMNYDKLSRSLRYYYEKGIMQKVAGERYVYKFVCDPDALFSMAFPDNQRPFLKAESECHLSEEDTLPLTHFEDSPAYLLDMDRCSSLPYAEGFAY
# Outline: as §1
# [12] = molecular target: HSF1 (Homo sapiens, UniProt Q00613 1-529); settings: protein: recombinant; tags: N-terminal GST; chain copies: 3; dsDNA, one strand shown
# HSF1, sequence (Q00613 whole entry): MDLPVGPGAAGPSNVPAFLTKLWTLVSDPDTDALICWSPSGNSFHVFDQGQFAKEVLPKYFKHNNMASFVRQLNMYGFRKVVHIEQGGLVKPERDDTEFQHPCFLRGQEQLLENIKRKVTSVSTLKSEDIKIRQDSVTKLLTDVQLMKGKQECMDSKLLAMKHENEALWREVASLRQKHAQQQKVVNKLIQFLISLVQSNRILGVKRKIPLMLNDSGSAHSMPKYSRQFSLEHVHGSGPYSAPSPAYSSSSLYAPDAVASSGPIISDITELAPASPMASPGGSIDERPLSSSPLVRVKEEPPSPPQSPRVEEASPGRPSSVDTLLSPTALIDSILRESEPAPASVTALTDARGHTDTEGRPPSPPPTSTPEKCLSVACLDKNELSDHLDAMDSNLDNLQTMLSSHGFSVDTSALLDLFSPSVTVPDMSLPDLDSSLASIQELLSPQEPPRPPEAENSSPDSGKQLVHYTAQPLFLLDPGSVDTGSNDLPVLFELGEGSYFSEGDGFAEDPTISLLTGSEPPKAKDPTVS
# Outline: as §1
# [13] = molecular target: T8, SPIC (Homo sapiens, UniProt Q8N5J4 1-248); settings: protein: recombinant; tags: N-terminal GST; dsDNA, one strand shown
# T8 sequence: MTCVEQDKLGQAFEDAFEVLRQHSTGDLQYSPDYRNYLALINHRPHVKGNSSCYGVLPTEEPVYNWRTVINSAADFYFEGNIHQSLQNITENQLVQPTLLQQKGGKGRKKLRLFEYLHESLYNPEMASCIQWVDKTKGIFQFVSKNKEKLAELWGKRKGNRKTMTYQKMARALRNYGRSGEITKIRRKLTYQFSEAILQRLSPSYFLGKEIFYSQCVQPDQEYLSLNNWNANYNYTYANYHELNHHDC
# Outline: as §1
# [14] = molecular target: ELF4 (Homo sapiens, UniProt Q99607 1-663); settings: protein: recombinant; tags: N-terminal GST; dsDNA, one strand shown
# ELF4, sequence (Q99607 whole entry): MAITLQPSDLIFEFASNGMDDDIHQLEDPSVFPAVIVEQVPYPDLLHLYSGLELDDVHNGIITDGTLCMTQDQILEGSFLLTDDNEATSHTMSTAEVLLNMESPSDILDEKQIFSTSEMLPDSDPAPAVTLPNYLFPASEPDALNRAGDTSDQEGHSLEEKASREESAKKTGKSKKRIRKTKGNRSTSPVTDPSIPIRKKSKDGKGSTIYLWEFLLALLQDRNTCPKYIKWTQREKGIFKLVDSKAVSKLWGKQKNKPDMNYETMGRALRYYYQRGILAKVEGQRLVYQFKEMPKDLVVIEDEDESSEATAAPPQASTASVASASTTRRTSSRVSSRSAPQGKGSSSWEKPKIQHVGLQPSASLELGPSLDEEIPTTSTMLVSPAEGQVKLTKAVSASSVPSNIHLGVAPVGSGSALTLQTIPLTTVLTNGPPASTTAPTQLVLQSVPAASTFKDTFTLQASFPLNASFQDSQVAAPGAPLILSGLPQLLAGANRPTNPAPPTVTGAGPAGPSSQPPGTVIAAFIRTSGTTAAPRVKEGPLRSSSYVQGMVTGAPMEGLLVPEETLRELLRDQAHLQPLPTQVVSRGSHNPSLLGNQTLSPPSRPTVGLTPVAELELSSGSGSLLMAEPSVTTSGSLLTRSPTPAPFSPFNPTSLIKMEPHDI
# Outline: as §1
# [15] = molecular target: T9, ELK4 (Homo sapiens, UniProt P28324-2 1-405); settings: protein: recombinant; tags: N-terminal GST; dsDNA, one strand shown
# T9 sequence: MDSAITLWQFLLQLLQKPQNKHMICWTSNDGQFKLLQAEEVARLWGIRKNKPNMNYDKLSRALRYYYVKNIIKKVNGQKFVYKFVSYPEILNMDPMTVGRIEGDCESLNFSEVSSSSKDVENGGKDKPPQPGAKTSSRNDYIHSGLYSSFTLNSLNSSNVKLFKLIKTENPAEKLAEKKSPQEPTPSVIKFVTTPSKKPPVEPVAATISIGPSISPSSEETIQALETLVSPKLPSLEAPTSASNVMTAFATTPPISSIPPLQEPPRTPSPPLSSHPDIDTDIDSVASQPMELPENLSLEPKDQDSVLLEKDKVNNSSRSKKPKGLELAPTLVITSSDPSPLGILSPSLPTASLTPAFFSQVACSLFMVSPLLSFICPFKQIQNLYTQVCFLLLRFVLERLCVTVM
# Outline: as §1
# [16] = molecular target: T10, ETV2 (Homo sapiens, UniProt O00321 1-342); settings: protein: recombinant; tags: N-terminal GST; dsDNA, one strand shown
# T10 sequence: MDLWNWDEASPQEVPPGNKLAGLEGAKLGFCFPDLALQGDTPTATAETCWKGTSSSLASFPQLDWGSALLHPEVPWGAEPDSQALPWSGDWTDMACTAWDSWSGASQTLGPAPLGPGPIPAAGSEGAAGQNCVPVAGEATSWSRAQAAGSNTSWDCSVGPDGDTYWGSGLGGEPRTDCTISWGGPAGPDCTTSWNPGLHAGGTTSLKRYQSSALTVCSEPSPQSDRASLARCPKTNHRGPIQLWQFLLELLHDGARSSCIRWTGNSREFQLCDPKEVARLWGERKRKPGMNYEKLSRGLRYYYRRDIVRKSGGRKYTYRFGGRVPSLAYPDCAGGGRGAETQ
# Outline: as §1
# [17] = molecular target: T11, ELF3 (Homo sapiens, UniProt P78545 1-371); settings: protein: recombinant; tags: N-terminal GST; dsDNA, one strand shown
# T11 sequence: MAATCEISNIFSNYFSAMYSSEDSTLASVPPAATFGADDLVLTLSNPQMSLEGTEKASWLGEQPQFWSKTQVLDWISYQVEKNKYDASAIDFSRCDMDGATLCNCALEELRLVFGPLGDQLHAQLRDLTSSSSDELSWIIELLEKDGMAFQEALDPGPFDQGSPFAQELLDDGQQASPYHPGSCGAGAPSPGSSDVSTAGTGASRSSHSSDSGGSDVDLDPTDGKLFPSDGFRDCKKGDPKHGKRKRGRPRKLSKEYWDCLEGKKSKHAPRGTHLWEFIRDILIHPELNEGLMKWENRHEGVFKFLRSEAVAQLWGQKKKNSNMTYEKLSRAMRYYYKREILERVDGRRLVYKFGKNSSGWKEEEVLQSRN
# Outline: as §1
# [18] = molecular target: ETV1 (Homo sapiens, UniProt P50549 1-477); settings: protein: recombinant; tags: N-terminal GST; dsDNA, one strand shown
# ETV1, sequence (P50549 whole entry): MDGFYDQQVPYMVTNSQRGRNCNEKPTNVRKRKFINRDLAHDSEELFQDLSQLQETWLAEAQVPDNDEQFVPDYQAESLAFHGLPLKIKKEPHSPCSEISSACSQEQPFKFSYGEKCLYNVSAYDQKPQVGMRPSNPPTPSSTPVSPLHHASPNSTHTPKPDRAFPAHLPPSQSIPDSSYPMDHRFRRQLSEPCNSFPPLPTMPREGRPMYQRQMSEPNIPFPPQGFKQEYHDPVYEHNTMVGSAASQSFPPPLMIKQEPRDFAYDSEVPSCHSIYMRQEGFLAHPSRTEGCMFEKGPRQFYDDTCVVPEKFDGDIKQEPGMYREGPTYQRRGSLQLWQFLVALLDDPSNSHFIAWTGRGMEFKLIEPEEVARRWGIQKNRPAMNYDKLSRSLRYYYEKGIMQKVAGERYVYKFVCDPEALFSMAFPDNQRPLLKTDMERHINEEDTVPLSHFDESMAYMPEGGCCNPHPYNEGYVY
# Outline: as §1
sequence,measurement,setting,value
CGCCGA,binding signal,[1],"1.19 fold enrichment (6-mer frequency, TF over GST control)"
same,binding signal,[2],"1.2 fold enrichment (6-mer frequency, TF over GST control)"
same,binding signal,[3],"1.26 fold enrichment (6-mer frequency, TF over GST control)"
same,binding signal,[4],"1.1 fold enrichment (6-mer frequency, TF over GST control)"
same,binding signal,[5],"1.19 fold enrichment (6-mer frequency, TF over GST control)"
same,binding signal,[6],"1.22 fold enrichment (6-mer frequency, TF over GST control)"
same,binding signal,[7],"1.16 fold enrichment (6-mer frequency, TF over GST control)"
same,binding signal,[8],"1.18 fold enrichment (6-mer frequency, TF over GST control)"
same,binding signal,[9],"1.22 fold enrichment (6-mer frequency, TF over GST control)"
same,binding signal,[10],"1.21 fold enrichment (6-mer frequency, TF over GST control)"
same,binding signal,[11],"1.13 fold enrichment (6-mer frequency, TF over GST control)"
same,binding signal,[12],"1.2 fold enrichment (6-mer frequency, TF over GST control)"
same,binding signal,[13],"1.18 fold enrichment (6-mer frequency, TF over GST control)"
same,binding signal,[14],"1.26 fold enrichment (6-mer frequency, TF over GST control)"
same,binding signal,[15],"1.28 fold enrichment (6-mer frequency, TF over GST control)"
same,binding signal,[16],"1.16 fold enrichment (6-mer frequency, TF over GST control)"
same,binding signal,[17],"1.03 fold enrichment (6-mer frequency, TF over GST control)"
same,binding signal,[18],"1.15 fold enrichment (6-mer frequency, TF over GST control)"
